Assay outcomes: PubChem BioAssay, ICCB-Longwood Screening Facility, Harvard Medical School
S aureus helic = S. aureus DNA helicase inhibition; purified S. aureus helicase, fluorescence unwinding assay; inhibition, % (test concentration not listed); actives 0.05% (n = 120,000); AID 485395; in the data active means inhibition above about 25%, passing the limit was not always enough
Sa growth 42C = inhibitors of Staphylococcus aureus growth at 42 °C; S. aureus RN4220 growth, OD600, 20 h; hits give low values; relative growth, % (no concentration beside the values); actives 0.53% (n = 170,000); AID 720641;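 active means relative growth at most 50% at the other temperature and 20+ points below 30 °C, or under 10% at both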
Large screens that a line does not name were inactive. This excerpt belongs to a sample that is enriched for hits.

CCOC(=O)c1ccc(Nc2nc3nonc3nc2Nc2cccc(C)c2C)cc1	Sa growth 42C -1.0 (no result: S aureus helic)
Cc1noc(C)c1NC(=O)Nc1cc(C(F)(F)F)cc(C(F)(F)F)c1	Sa growth 42C 5.2
COC(=O)c1c2c(n3ccccc13)C(=O)c1ccccc1C2=O	none (no result: Sa growth 42C)
CCN(CC)c1ccc(C=C2C(=O)N(C)C(=O)N(C)C2=O)o1	none
FC(F)(F)c1cccc2c1[nH]c1nc3ccccc3nc12	none
CCc1nnc(NC(=O)c2nn(-c3ccccc3)ccc2=O)s1	none
COc1ccc2c(ccc(/C=C3\Sc4ccccc4N3C)[n+]2C)c1	Sa growth 42C 4.7
Cc1cc(=O)n2c(n1)-c1ccccc1C2	none
NC(=O)N/N=C/c1ccc([N+](=O)[O-])o1	Sa growth 42C 2.5 (no result: S aureus helic)
Cc1ccc(OCCCn2ccnc2)cc1	none
CCOC(=O)COC1=C(c2ccccc2)C(=O)c2ccccc2C1=O	Sa growth 42C 5.9
O=C(O)c1ccccc1S(=O)O	none
O=C(O)COc1ccc2c(c1)C(=O)CC1(CCCCC1)O2	none
COC(=O)c1ccc(COC(=O)C2CCN(C(=O)c3ccc(Cl)cc3)CC2)o1	none
NC(=O)CN1CCN(C/C=C/c2ccccc2)CC1	none
Cc1nc2c(C(=O)NCc3ccccc3)c[nH]n2c(=O)c1Cl	none
OCc1cc2ccccc2o1	none
CCSc1nsc(NC(=O)Nc2cccc(F)c2)n1	Sa growth 42C -0.7
Cc1ccccc1NC(=O)/C=C\C(N)=O	Sa growth 42C -0.5
CCN(c1ccccc1)S(=O)(=O)c1ccc(NC(=O)c2nc(S(C)(=O)=O)ncc2Cl)cc1	Sa growth 42C -1.4 (no result: S aureus helic)
O=c1oc2ccccc2c(O)c1Cc1cc(Cl)c2cccnc2c1O	none
CCc1ccccc1NC(=O)C1CC2C=CC1C2 (centres undefined)	none
CCn1nc(C(=O)O)c(=O)c2cc3c(cc21)OCO3	Sa growth 42C 0.5 (no result: S aureus helic)
CCN(CC)CC(O)COc1ccc(OC)cc1 (centres undefined)	none (no result: Sa growth 42C)
CCCCn1cnc2cc(NCc3ccc(Br)cc3)ccc21	Sa growth 42C 7.6
COc1ccc(C(=O)Nc2ccc(-c3cn4cccnc4n3)cc2)cc1OC	none
COc1ccc2c(COC(=O)c3ccc4c(=O)n5c(nc4c3)CCC5)cc(=O)oc2c1	S aureus helic 26
CCN(CC)CCc1c(O)n(-c2ccccc2)n(-c2ccccc2)c1=O	none
CCOc1ccc(CCNC(=O)CN2Cc3ccccc3C2=O)cc1OCC	none
CCCCCCCCCCCCC[N+](C)(C)Cc1ccccc1	Sa growth 42C -0.8 (no result: S aureus helic)
Cc1ccc(-c2c(CN3CCN(C)CC3)csc2C)cc1	Sa growth 42C 6.2
O=C(O)CCCc1ccc(F)cc1	none
CCc1c(C)sc2c1CCN(Cc1ccc(C#N)cc1)C2c1ccccc1 (centres undefined)	none (no result: S aureus helic)
CCc1nnc(NC(=O)c2ccc(S(=O)(=O)N3CC(C)CC(C)C3)cc2)o1 (centres undefined)	Sa growth 42C 9.0
CC1CCCCN1S(=O)(=O)c1ccc(C(=O)Nc2nnc(C3CC3)o2)cc1 (centres undefined)	Sa growth 42C 0.0
O=S(=O)(c1ccc2ccccc2c1)N1CCN(Cn2[nH]c(-c3cccs3)nc2=S)CC1	none
COC(=O)c1ccc2c(=O)[nH]c(COC(=O)CNC(=O)c3cccs3)nc2c1	S aureus helic 32.0
O=C1/C(=C/c2ccncc2)CCC/C1=C\c1ccncc1	Sa growth 42C -0.2
C=CCN(CC=C)Cn1[nH]c(-c2cccs2)nc1=S	Sa growth 42C 38
CN(C(=O)c1cc(-c2ccco2)on1)c1ccccc1	none
COc1ccccc1C(=O)Nc1nc2ccccc2n1CCOc1ccccc1	Sa growth 42C 1.0
COc1ccccc1OCCn1c(NC(=O)c2ccccc2)nc2ccccc21	none (no result: S aureus helic)
CC(=O)NCCCc1nc2ccccc2[nH]1	none (no result: Sa growth 42C)
O=c1c2c(nc(NCCO)n1-c1ccccc1)-c1ccccc1CC21CCCC1	none
CCOC(=O)CSC1=C(C#N)C(c2ccc(C(C)C)cc2)C2=C(CCCC2=O)N1 (centres undefined)	none (no result: Sa growth 42C)
CCOC(=O)C/C(C)=N/c1ncn(-c2ccc(OC)cc2)c1C(=O)c1ccccc1	none
CCn1c2ccccc2c2cc(C(N)=O)ccc21	none
CC1=C(C(=O)OC2CCCC2C)C(c2ccc(Cl)cc2)NC(=O)N1 (centres undefined)	Sa growth 42C 27.7
O=C(NCCCN1CCOCC1)c1cc2sc3ccccc3c2s1	none
COc1ccc(-c2cc(C(F)(F)F)nc(NCc3ccccc3)n2)cc1	none (no result: S aureus helic)
CCN1/C(=C/C=C2\SC(=S)N(C)C2=O)Oc2ccccc21	none
O=C(OCc1ccccc1Cl)c1ccc2c(=O)n3c(nc2c1)CCC3	none
CCOc1ccc(C(=O)/C=C2/NCCNC2=O)cc1	none
COc1ccccc1NC1CCS(=O)(=O)C1 (centres undefined)	none (no result: Sa growth 42C)
Cc1ccc(C(C)C)c(OCCCCn2ccnc2)c1	Sa growth 42C -0.7
O=C1C(Sc2ncn[nH]2)=C/C(=N/S(=O)(=O)c2cccs2)c2ccccc21	Sa growth 42C 1.4
c1csc(-c2nc3cnccn3c2NC2CCCCC2)c1	none
CCn1c(O)c(N=NS(=O)(=O)c2ccc(C)cc2)c2cc(Cl)ccc21	Sa growth 42C 0.8
CC(=O)Nc1ccc(S(=O)(=O)N2CCC(C)CC2)cc1	none
Cc1ccc(CNc2ccc3c(c2)ncn3C2CCCCC2)cc1	Sa growth 42C -0.5
CN(Cn1nc(-c2ccc3c(c2)OCO3)oc1=S)C1CCCCC1	Sa growth 42C 45
O=C(O)[C@@H]1CCCN1C(=O)c1ccccc1F	none
Oc1cc2c(cc1C(Nc1ccccn1)c1ccc3c(c1)OCO3)OCO2 (centres undefined)	Sa growth 42C 0.6
CCn1c2ccc(Cl)cc2c2cc(Cl)ccc21	none (no result: S aureus helic)
N#CSCC(=O)c1cccs1	Sa growth 42C 1.0
CCOc1ccc(CNC(=O)c2ccc(CS(=O)Cc3ccc(Cl)cc3)o2)cc1 (centres undefined)	none (no result: S aureus helic)
Cc1noc(C)c1/C=C/C(=O)O	none (no result: Sa growth 42C)
Cc1ccc(C(C)C)cc1S(=O)(=O)Nc1ccccn1	none
Oc1c(C(c2cccs2)N2CCCCC2)ccc2cccnc12 (centres undefined)	Sa growth 42C 8.1
CS(=O)(=O)c1ccc([C@@H](O)[C@@H](CO)NC(=O)C(Cl)Cl)cc1	none (no result: S aureus helic)
O=C(NCCc1ccccc1)c1sc(=S)n2c1[nH]c(=O)c1ccccc12	none
O=C(Cc1ccc(F)cc1)N1CCC(c2nc3c(nnn3Cc3ccc(F)cc3)c(=O)[nH]2)CC1	none (no result: S aureus helic)
CC(=O)NCCCCCCNC(C)=O	Sa growth 42C 21 (no result: S aureus helic)
COc1cc(Cc2cc(OC)c(C)cc2OC)c(OC)cc1C	none (no result: S aureus helic)
Oc1cccc2ccc(Nc3ccccn3)nc12	none
Cc1cccc(OCCNC(=O)c2cccnc2)c1	none
Cc1oc2c(c1C(=O)NCCCn1ccnc1)C(=O)c1ccccc1C2=O	Sa growth 42C -0.8
C=CCc1c(CCC)nc(-c2ccccn2)[nH]c1=O	Sa growth 42C -0.3 (no result: S aureus helic)
COc1cccc(C(=O)CS)c1	none
COc1ccc(OCCCC(=O)OCc2nc3ccccc3[nH]2)cc1	none
Cc1cccc(OC(=O)c2cc(-c3ccc(C)c(C)c3)on2)c1	Sa growth 42C 0.8 (no result: S aureus helic)
CCCc1cc(=O)[nH]c(SCC(=O)N(CC(C)C)C2CCS(=O)(=O)C2)n1 (centres undefined)	none
CCC[C@@H]1C[C@@H](C(=O)N[C@H]([C@H]2O[C@H](SC)[C@H](O)[C@@H](O)[C@H]2O)[C@H](C)O)N(C)C1	Sa growth 42C 0.0 (no result: S aureus helic)
